Screening results: PubChem BioAssay, National Center for Advancing Translational Sciences (NCATS)
TDP1 cell CPT: qHTS for Inhibitors of human tyrosyl-DNA phosphodiesterase 1 (TDP1): qHTS in cells in presence of CPT | chicken DT40 Tdp1-/-;hTDP1 cells + 20 nM CPT, ATP luminescence, 48 h | actives 12% (n = 420,000) | Potency, µM (highest dose often 46.2 µM), actives largely listed as inhibitors; further: nearly all actives have a fitted effect of over 55% in size
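Chicken DT40 Tdp1-/- cells stably complemented with human TDP1 were seeded at 400 cells/well in medium containing 20 nM camptothecin, exposed to pin-transferred compounds, and grown at 37 °C for at least 48 hr. Viability was read as ATP luminescence.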
DT40 TDP1 no CPT: qHTS for Inhibitors of human tyrosyl-DNA phosphodiesterase 1 (TDP1): qHTS in cells in absence of CPT. DT40 Tdp1-/- hTDP1 cells, no CPT, ATP luminescence, 48 h. Potency, µM (doses to about 46.2 µM), hits mostly inhibitors. actives 15% (n = 420,000). AID 686978, 2013; further: nearly all actives have a fitted effect of over 55% in size
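No-CPT arm: Tdp1-/-;hTDP1 DT40 cells (400/well) plus compounds, incubated ≥48 hr at 37 °C. Readout CellTiter-Glo luminescence.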
TDP1 block: qHTS Assay for Inhibitors of Tyrosyl-DNA Phosphodiesterase (TDP1) | recombinant TDP1, AlphaScreen DNA substrate cleavage | actives 0.28% (n = 350,000) | Potency, µM (top dose mostly 130 µM), actives largely listed as inhibitors; further: nearly all actives have a fitted effect of over 40% in size
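AlphaScreen read-out: signal falls as enzyme removes the 3' tyrosine-FITC from a 5'-biotinylated DNA oligo (15 nM, 5 min, RT). Enzyme was E. coli-made recombinant Tdp1 at 1 nM, exposed to compound for 15 min beforehand; beads 10 ug/ml, 10 min.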
ClpP mod: qHTS Assay for Activators of ClpP | Potency, µM (highest dose often 57.5 µM) | ATP-dependent Clp protease proteolytic subunit (Bacillus subtilis (strain 168)), P80244 | actives 1.9% (n = 340,000) | AID 651965, 2013 | purified B. subtilis ClpP, FRET peptide cleavage, 20 min; active means well fitted falling curve with a large enough effect; inconclusive means small, poorly fitted or top-dose-only effect; inactive means no such curve, though single readings can be large or run the other way; further: the source files actives as falling curves though it sought activators and does not explain the sign; nearly all actives have a fitted effect of over 65% in size
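Buffer: 100 mM Tris/HCl pH8, 100 mM KCl, 0.05% low protease BSA, 2.5% glycerol, 0.01% Tween-20. ClpP 10 microg/mL final; 20 min RT; delta FRET normalized to ADEP and DMSO controls.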
A number is an active result; - = inactive; ? = inconclusive; . = no result given; ! = a repeat was not active; [ ] = remark or other dose. In the library only some 17% were active in any assay of this set; here they are far more common. Unless noted, the call rests on the fitted dose curve; in most records, active means well fitted curve in the direction sought with a large enough effect; inconclusive means small, poorly fitted or top-dose-only effect, or another doubt; inactive means no such curve, though single readings can be large; an effect the other way counts as inactive or inconclusive.

SMILES	TDP1 cell CPT	DT40 TDP1 no CPT	TDP1 block	ClpP mod
COC(=O)C1=C(c2ccc(OC)c(OC)c2)C[C@@H]2CC[C@H]1N2C(=O)NC1Cc2ccccc2C1	?	-	-	-
COC(=O)[C@H]1[C@H](c2ccccc2)C(=O)[C@@]2(O)c3ccccc3O[C@@]12c1ccccc1	.	.	-[21 µM]	.
O=[N+]([O-])c1cccc(CN2CC=C(c3ccc(F)cc3)CC2)c1	?	?	.	-
CC1CC2CC(=O)CCC2(C)C2CCC3(C)C(O)CCC3C12 (configuration not stated)	?	?	.	-
CN1CCC2(CC1)c1ccccc1-c1ccccc12	?	15µM	.	-
CC1=CC(=O)OC2CC3OC4C[C@@H](C)C5OC6CC7O[C@]8(C)C/C=C\C9OC%10CC%11OC(CC(C)C%12OCCO%12)CC(O)[C@]%11(C)OC%10CC9OC8C[C@]7(C)O[C@]6(C)CCC5OC4C[C@]3(C)OC12 (some centres not stated)	29.1µM	?	-	-
CC1CCC[C@H](O)CCCCCc2cc(O)cc(O)c2C(=O)O1 (some centres not stated)	-	?	-	-
Cc1ccc(S(=O)(=O)N(C)C[C@@H]2OCc3ccccc3-c3c(n(C)c4ccccc34)C(=O)N([C@H](C)CO)C[C@@H]2C)cc1	23.1µM	?	.	-
CO/C1=C\C(C)=C\[C@@H](C)[C@@H](O)[C@H](C)C/C(C)=C/C=C/[C@H](OC)[C@H]([C@@H](C)[C@@H](O)[C@H](C)[C@H]2C[C@@H](O)[C@H](C)[C@@H](C(C)C)O2)OC1=O	.	.	-	.
Cc1ccc(OCC(=O)N2CCN(Cc3ccc(F)cc3)CC2)cc1	-	-	.	-
O=C(Oc1c(Br)cc(Br)c2cccnc12)N1CCCCC1	23.1µM	?	-	.
COc1cc(NC(=O)c2ccco2)ccc1NC(=O)c1ccccc1Cl	-	?	-	-
COc1cc2[nH]c(=S)n(-c3ccccc3)c(=O)c2cc1OC	-	-	-	-
CCc1ccc(N2C(=O)NC(=O)C(CCc3ccncc3)(CCc3ccncc3)C2=O)cc1	-	-	-	-
CCC(C)C(=O)OC1C[C@@]2(C)C(c3ccoc3)OC(=O)CC23OC2(C)OC34C(OC(=O)C(C)C)[C@]3(O)C(OC(=O)C5(C)OC5C)[C@]5(C)CC3(O)[C@](C)(C5CC(=O)OC)C14O2 (some centres not stated)	?	?	-	.
CC1(C)C(C(=O)N2CCN(c3ccc(Cl)cc3)CC2)C1(C)C	?	18µM	.	-
O=c1cccc2n1CC1CC2CN2CCCC[C@H]12 (some centres not stated)	-	-	-	.
Cc1cc(/C=C2\C(=O)NC(=O)N(c3cccc(F)c3)C2=O)c(C)n1-c1ccc(C(=O)O)c(Cl)c1	-	-	.	-
CCCCOc1ccc(CN2CCN(CCO)CC2)cc1	-	-	-	-
C=CCN1C(=O)/C(=C/c2ccc(Br)s2)C(=O)NC1=S	?	20.6µM	.	-
COC(=O)C1=C(c2cccc(OCc3ccccc3)c2)C[C@@H]2CC[C@H]1N2C(=O)NCc1ccccc1	?	?	-	-
COc1ccc(-c2oc3cc(OC)ccc3c(=O)c2O)cc1	12µM	12µM	-	.
C=C1C[C@@H]2[C@H](CC[C@]3(C)C(=O)CC[C@@H]23)[C@@]2(C)C=CC(=O)C=C12	16.4µM	8.41µM	-	.
Cc1c(C(=O)N2CCC3(CC2)OCCO3)sc2ncnc(N3CCN(c4ccccn4)CC3)c12	21µM	16µM	-	-
COc1ccc(C)cc1NC(=O)c1cccn(Cc2ccccc2Cl)c1=O	-	-	-	-
SMILES	TDP1 cell CPT	DT40 TDP1 no CPT	TDP1 block	ClpP mod
CCC1/C=C/C=CCC(C)C(O)[C@@](C)(O)C(=O)C(C)C(O)C(C)C(=O)C(C)C(O)C(C)C=CC(=O)O[C@H]2C(C)C(CC1)O[C@]1(CCC(C)C(CC(C)O)O1)C2C (some centres not stated)	0.0073µM	0.0058µM	-	.
CCCCCCCCCCCCCCCC(=O)O[C@@H]1[C@@H](O)[C@@H](O)[C@@H]([C@H](NC(=O)[C@@H]2C[C@@H](CCC)CN2C)[C@H](C)Cl)O[C@@H]1SC	23.7µM	?	.	.
COc1ccccc1N1CCN(C(=O)CCC(=O)Nc2nnc(CC(C)C)s2)CC1	?	-	-	-
COc1ccccc1OC(=O)Oc1ccccc1OC	-	?	-	.
C[n+]1c2ccccc2nc2ccc(NCCO)cc21	18.4µM	10.3µM	.	.
CN1c2cc(O)c(N=NC(N)=O)cc2CC1S(=O)(=O)O (configuration not stated)	-	?	.	.
CCOc1cc2[nH]c(=O)n(CCCCC(=O)N3CCN(c4ccccc4)CC3)c(=O)c2cc1OCC	?	5.17µM	-	-
COc1ccc(C(=O)N2CCN(c3nc4c(OC)cccc4s3)CC2)cc1OC	18.4µM	14.6µM	-	-
Cc1ccc2nc(NC(=O)c3cccn(Cc4ccc(Cl)cc4)c3=O)sc2c1	-	-	-	-
O=C(c1ccncc1)N1CCC2(CC1)CN(Cc1ccccc1)C2	-	-	.	.
CC(=O)N1CCN(c2ccc(N=Cc3c(O)n(Cc4ccccc4)c(=O)[nH]c3=O)cc2)CC1	?	?	-	-
COc1cc2[nH]c(=O)n(Cc3ccc(C(=O)N4CCN(c5ccc(Cl)cc5)CC4)cc3)c(=O)c2cc1OC	3.26µM	2.91µM	-	-
COc1cccc(-c2sc3ccccc3c2-c2ccc(OCCN3CCOCC3)cc2)c1	?	?	-	31.6µM
COc1ccc(N2C(=O)/C(=C/c3ccc(C)o3)C(=O)NC2=S)cc1	14.6µM	?	.	-
CCOc1cc2c(cc1OCC)-n1cccc1C(c1ccc(C(C)C)cc1)NC2 (configuration not stated)	8.2µM	7.31µM	.	.
COc1ccccc1CCNC1CCC(C(C)(C)C)CC1 (configuration not stated)	?	20.6µM	-	-
CCOc1ccc(S(=O)(=O)Nc2cccc(C(=O)N3CCN(c4ccccn4)CC3)c2)cc1	13µM	16.4µM	.	-
CN(C)S(=O)(=O)c1cc(NC(=O)COC(=O)Cc2ccccc2)ccc1Cl	?	18µM	-	-
CC[C@]1(O)CC[C@H]2[C@@H]3CCC4=CCCC[C@@H]4[C@H]3CC[C@@]21C	7.5µM	5.31µM	.	.
Cc1cc(N2CCCC2)ccc1C=C(C#N)C#N	-	-	-	-
O[N+]1=CC=CCC1=S.On1ccccc1=S.[Zn]	0.0326µM	0.146µM	.	.
COc1cccc(CN2CCC(n3nccc3NC(=O)CCOc3ccccc3)CC2)c1O	?	-	.	-
CC(C)NCC(O)c1ccc(N)c(C#N)c1 (configuration not stated)	-	-	-	.
Fc1ccccc1CN1Cc2ccccc2-n2nncc2C1	?	23.1µM	.	-
COc1ccc(-c2nc3ccccc3c(=O)n2-c2nccs2)cc1	?	?	-	-
COc1cc([N+](=O)[O-])cc([N+](=O)[O-])c1N	-	-	.	-
